PubChem BioAssay (NCI)
The panel holds about 83,000 compounds, 20% with a hit somewhere; the sample as a whole holds those more often.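 Cells were grown in 96-well plates and exposed to the test compound at a single concentration for 48 hours; results are reported as percent growth, with values below 10 considered active.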 Calls of active or inactive are those of the source.

Tests used:
Assay in all cases: NCI-60 one-dose screen, 48 h (100 = growth as untreated, 0 = no growth, -100 = all killed)
Settings in all cases: 10 µM unless noted
[1] = tested on: SK-MEL-2 melanoma
[2] = tested on: EKVX NSCLC
[3] = tested on: SN12C renal
[4] = tested on: UO-31 renal
[5] = tested on: TK-10 renal
[6] = tested on: ACHN renal
[7] = tested on: CAKI-1 renal
[8] = tested on: A498 renal
[9] = tested on: CCRF-CEM leukemia
[10] = tested on: MOLT-4 leukemia

Measured: growth

CCOC(=O)C1=C(C)N(C)C(=O)N(C)C1c1ccccc1 (stereo not given)
inactive: [1] 106% | [2] 97.2% | [3] 91.6% | [4] 78.7% | [5] 106% | [6] 95.9% | [7] 90.6% | [8] 86.8% | [9] 86.6% | [10] 104%

CCCCCCCCCCCCCCCCCCOc1ccccc1CC(=O)OCC[N+]1(C)CCCCC1
active: [9] 6.32% | [10] 6.43%
inactive: [1] 80.3% | [2] 63.1% | [3] 24.2% | [4] 73.8% | [5] 66.2% | [6] 94.7% | [7] 65.5% | [8] 83.3%

O=C(OCC(O)(CO)C(=O)NC12CC3CC(CC(C3)C1)C2)c1ccc(Cl)cc1 (stereo not given)
inactive: [1] 86.3% | [2] 103% | [3] 100% | [4] 82.6% | [5] 85.3% | [6] 102% | [7] 99% | [8] 102% | [9] 87.8% | [10] 83.8%

C#CCOc1ccc(C2=NN(C)C3N=C(Cl)c4ncn(C)c4N23)cc1OCC#C (stereo not given)
inactive: [1] 105% | [2] 102% | [3] 97.6% | [4] 74.6% | [5] 99% | [6] 89.6% | [7] 103% | [8] 85.4% | [9] 87.4% | [10] 82.9%

Cc1c2ccncc2c(C)c2c1c1ccccc1n2CCCCCC(=O)O
inactive: [1] 92.4% | [2] 90.3% | [3] 94.2% | [4] 56.7% | [5] 128% | [6] 82.9% | [7] 91.1% | [8] 52.8% | [9] 94.1% | [10] 74.8%

COc1ccc(CNc2c3ccccc3nc3ccccc23)cc1OC
inactive: [1] 38.6% | [2] 15.2% | [3] 22.5% | [4] 12.1% | [5] 32.3% | [7] 10.5% | [9] 30.5% | [10] 10.6%
active: [6] 4.11% | [8] -12.1%

C[C@H]1c2ccccc2CN1CCCOc1cc2c(cc1OCC1CC1)C1(CCCC1)C(N)=N2
inactive: [1] 54% | [2] 72.8% | [3] 67.6% | [4] 29.3% | [5] 92.7% | [6] 69% | [7] 18.5% | [8] 32.5% | [9] 54.6% | [10] 36.4%

CC(C)CCc1nc2ccc(NCc3ccc(OCCN4CCC(C)CC4)cc3)cc2[nH]1
inactive: [1] 110% | [2] 78.5% | [3] 69.9% | [4] 57.4% | [5] 111% | [6] 97.3% | [7] 64.8% | [8] 79.3% | [9] 67.3% | [10] 62.3%

Cn1cc(-c2ccc3c(Nc4cccc(NC(=O)Nc5cccc(F)c5)c4)ncnc3c2)cn1
active: [9] 4.27%
inactive: [1] 43.2% | [2] 53% | [3] 30.1% | [4] 23.7% | [5] 39.4% | [6] 15.2% | [7] 39.8% | [8] 41.9% | [10] 14.3%

COc1ccccc1-c1nc2ccc3[nH]ncc3c2c2c1CCCC2
active: [8] 6.87%
inactive: [1] 99% | [2] 44.3% | [3] 80.5% | [4] 36.3% | [5] 60.4% | [6] 58.2% | [7] 21.8% | [9] 66.6% | [10] 42.6%

c1ccc2[nH]c(-c3ccc(-c4nccc5c4[nH]c4ccccc45)cc3)nc2c1
inactive: [1] 47.3% | [2] 81.2% | [3] 60.9% | [4] 89.2% | [5] 73.5% | [6] 71.7% | [7] 81.9% | [8] 68.7% | [9] 11.1% | [10] 77.1%

CC(=O)c1ccc(Nc2nccc(-c3ccc(Cl)cc3)n2)cc1
inactive: [1] 98.1% | [2] 99.2% | [3] 100% | [4] 93.1% | [5] 85.5% | [6] 92.3% | [7] 92.6% | [9] 84.4% | [10] 83.8%
active: [8] 7.16%

FC(F)(F)c1cccc(-c2nnn(Cc3cc(-c4cccc(Cl)c4)no3)n2)c1
inactive: [1] 114% | [2] 115% | [3] 101% | [4] 85.7% | [5] 109% | [6] 107% | [7] 98.9% | [8] 103% | [9] 96.1% | [10] 107%

CO[C@H]1CC(c2ccc[nH]2)=N[C@]12O[C@@H](C)C[C@@H]1CCCCCCCc3ccc([nH]3)[C@H]12
active: [1] -16.2% | [4] -15.6% | [6] 8.05% | [7] 9.32%
inactive: [2] 29.4% | [3] 33.6% | [5] 15% | [8] 57.4% | [9] 22.7% | [10] 20.6%

c1ccc2cc(Cn3cc[n+](Cc4ccc5ccccc5c4)c3)ccc2c1
inactive: [2] 51.7% | [3] 18.2% | [4] 70.6% | [6] 90.6% | [7] 96% | [8] 75.9% | [9] 21.7% | [10] 25%
active: [1] -11.5% | [5] 8.12%

O=C(O)c1nn(-c2ccc(Cl)cc2)nc1N1CCCC1
inactive: [1] 102% | [2] 88.3% | [3] 101% | [4] 79.9% | [5] 133% | [6] 99.4% | [7] 97.6% | [8] 74.3% | [9] 100% | [10] 97.5%

CCCCCCCCNC(=O)[C@@H](N)CSCOC(C)=O
inactive: [1] 89.1% | [2] 111% | [3] 91.7% | [4] 94.9% | [5] 105% | [6] 100% | [7] 107% | [8] 63% | [9] 45.7% | [10] 90.4%

C#CC#CC#CC#CC#CC#CC#CC#CC[C@@H]1OC[C@H](COC(=O)O[C@@H](C(=O)O[C@H]2C[C@@]3(O)[C@@H](OC(=O)c4ccccc4)[C@@H]4[C@]5(OC(C)=O)CO[C@@H]5C[C@H](O)[C@@]4(C)C(=O)[C@H](OC(C)=O)C(=C2C)C3(C)C)[C@@H](NC(=O)c2ccccc2)c2ccccc2)O1
inactive: [1] 44.2% | [2] 65.8% | [3] 38.6% | [4] 99.6% | [5] 93.3% | [6] 79.3% | [7] 71% | [8] 21.3% | [9] 13.8% | [10] 30.9%

COc1ccc(NC(=O)c2sc3nc(C)c(C(=O)c4ccccc4)cc3c2N)cc1
active: [8] -9.31%
inactive: [1] 88.8% | [2] 94.7% | [3] 99.5% | [4] 90% | [5] 86.6% | [6] 95.1% | [7] 92.9% | [9] 95% | [10] 88.5%

N#C/C(=C\c1cccc2cnccc12)N1N=NC2C=CC=CC21 (stereo not given)
inactive: [1] 61.3% | [2] 40.4% | [3] 30.7% | [4] 27.2% | [5] 55.6% | [6] 19.2% | [7] 27% | [8] 38.5% | [9] 10.2% | [10] 31.7%

O=C1/C(=C/c2cccc([N+](=O)[O-])c2)COc2ccc(O)c(O)c21
active: [1] -25.4% | [3] -71.3% | [4] -98.8% | [5] -48.5% | [6] -98.4% | [7] -67.5% | [9] 0.148% | [10] -1.81%
inactive: [2] 34.7% | [8] 99.7%
